# Results: patent publication US20140271602, “NUCLEOTIDE-SPECIFIC RECOGNITION SEQUENCES FOR DESIGNER TAL EFFECTORS” (THE BROAD INSTITUTE INC., published 2014)
# Numbering of substitutions follows the chain as printed.
# Legend:
# Assay in all cases: cell_activity; luciferase reporter
# Conditions in all cases: tags: VP64, 2A-GFP; dsDNA, one strand shown
# [1] = target: T1, TALE2-HN (CACNA1C site 2 activator) (Xanthomonas (engineered), UniProt P14727 SEQ:1-983)
# T1 chain: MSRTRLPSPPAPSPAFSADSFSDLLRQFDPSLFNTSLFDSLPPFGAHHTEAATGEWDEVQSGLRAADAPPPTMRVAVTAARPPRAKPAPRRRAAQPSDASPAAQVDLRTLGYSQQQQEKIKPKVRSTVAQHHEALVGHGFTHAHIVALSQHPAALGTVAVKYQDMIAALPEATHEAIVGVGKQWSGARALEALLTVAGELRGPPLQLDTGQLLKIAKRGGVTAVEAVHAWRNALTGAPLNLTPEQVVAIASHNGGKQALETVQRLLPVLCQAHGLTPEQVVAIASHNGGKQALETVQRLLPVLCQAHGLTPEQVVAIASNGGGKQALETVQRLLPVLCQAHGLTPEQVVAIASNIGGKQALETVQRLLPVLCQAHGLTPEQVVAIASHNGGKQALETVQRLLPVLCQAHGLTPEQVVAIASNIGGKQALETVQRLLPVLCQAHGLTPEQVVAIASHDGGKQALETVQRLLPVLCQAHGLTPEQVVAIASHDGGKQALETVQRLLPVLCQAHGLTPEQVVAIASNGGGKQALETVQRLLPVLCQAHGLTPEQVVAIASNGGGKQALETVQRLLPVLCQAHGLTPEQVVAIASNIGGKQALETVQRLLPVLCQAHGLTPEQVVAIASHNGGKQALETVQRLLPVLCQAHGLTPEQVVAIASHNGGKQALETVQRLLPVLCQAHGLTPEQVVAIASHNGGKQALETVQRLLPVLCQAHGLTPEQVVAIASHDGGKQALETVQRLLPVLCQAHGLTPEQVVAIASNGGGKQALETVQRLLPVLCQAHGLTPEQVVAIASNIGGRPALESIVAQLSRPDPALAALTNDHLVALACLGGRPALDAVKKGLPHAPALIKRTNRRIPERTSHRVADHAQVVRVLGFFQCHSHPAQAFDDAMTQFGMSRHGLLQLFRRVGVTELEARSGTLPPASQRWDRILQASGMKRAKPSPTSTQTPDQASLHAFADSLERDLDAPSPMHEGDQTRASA
# [2] = target: T2, TALE2-NH (CACNA1C site 2 activator) (Xanthomonas (engineered), UniProt P14727 SEQ:1-983)
# T2 chain: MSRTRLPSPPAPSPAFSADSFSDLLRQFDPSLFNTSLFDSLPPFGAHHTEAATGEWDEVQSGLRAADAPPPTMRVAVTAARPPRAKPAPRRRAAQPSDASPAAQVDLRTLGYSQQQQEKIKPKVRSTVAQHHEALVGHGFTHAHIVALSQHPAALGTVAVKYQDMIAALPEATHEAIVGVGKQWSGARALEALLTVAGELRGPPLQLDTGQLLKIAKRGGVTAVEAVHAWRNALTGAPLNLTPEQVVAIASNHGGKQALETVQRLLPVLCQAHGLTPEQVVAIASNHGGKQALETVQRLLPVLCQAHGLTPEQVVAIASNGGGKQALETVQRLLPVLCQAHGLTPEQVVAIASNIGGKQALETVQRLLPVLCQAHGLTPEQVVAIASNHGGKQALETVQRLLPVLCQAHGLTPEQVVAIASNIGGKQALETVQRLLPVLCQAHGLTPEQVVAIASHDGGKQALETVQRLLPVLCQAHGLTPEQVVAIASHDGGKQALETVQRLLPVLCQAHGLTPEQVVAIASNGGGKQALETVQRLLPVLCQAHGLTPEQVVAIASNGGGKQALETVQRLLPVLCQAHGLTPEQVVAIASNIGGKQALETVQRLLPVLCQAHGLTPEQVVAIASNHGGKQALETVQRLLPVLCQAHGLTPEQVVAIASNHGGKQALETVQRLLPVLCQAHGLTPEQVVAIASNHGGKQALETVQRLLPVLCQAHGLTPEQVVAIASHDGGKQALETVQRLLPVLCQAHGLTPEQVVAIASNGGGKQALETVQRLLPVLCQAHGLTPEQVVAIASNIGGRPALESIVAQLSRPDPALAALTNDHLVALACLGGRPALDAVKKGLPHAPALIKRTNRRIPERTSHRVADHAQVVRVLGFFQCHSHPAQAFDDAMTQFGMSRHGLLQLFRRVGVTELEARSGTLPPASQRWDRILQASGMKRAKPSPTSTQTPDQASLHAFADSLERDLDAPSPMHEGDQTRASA
# [3] = target: T3, TALE2-NK (CACNA1C site 2 activator) (Xanthomonas (engineered), UniProt P14727 SEQ:1-983)
# T3 chain: T2 chain with H253K, H287K, H389K, H627K, H661K, H695K
# [4] = target: T4, TALE1-NN (CACNA1C site 1 activator) (Xanthomonas (engineered), UniProt P14727 SEQ:1-983)
# T4 chain: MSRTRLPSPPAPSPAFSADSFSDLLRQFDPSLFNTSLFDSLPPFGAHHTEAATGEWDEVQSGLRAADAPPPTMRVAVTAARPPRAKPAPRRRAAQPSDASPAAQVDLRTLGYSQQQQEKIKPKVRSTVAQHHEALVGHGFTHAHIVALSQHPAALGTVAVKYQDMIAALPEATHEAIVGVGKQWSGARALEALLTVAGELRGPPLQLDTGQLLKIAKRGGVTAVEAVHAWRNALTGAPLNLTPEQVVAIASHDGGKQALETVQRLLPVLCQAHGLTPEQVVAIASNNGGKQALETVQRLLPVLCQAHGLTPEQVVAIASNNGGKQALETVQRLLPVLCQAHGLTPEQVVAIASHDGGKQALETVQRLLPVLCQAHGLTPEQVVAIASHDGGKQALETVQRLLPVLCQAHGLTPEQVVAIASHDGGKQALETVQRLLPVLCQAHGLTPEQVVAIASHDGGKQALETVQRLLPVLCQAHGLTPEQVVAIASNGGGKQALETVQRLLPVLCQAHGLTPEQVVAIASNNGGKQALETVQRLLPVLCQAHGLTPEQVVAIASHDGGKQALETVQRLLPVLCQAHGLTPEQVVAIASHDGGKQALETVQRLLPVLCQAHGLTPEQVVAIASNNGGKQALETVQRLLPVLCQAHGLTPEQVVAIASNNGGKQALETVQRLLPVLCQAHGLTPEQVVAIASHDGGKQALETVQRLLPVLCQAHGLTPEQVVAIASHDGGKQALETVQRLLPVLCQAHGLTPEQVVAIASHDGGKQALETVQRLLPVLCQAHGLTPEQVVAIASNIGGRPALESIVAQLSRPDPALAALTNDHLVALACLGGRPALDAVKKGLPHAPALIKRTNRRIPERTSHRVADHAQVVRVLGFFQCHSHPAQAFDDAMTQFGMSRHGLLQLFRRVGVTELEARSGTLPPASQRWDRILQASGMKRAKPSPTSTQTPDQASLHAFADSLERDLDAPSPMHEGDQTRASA
# [5] = target: T5, TALE1-NK (CACNA1C site 1 activator) (Xanthomonas (engineered), UniProt P14727 SEQ:1-983)
# T5 chain: T4 chain with N287K, N321K, N525K, N627K, N661K
sequence,measurement,setting,value
TAATAGACCTTAGGGCTA,binding signal,[1],13.9 % reduction vs wild-type site
same,binding signal,[2],66.1 % reduction vs wild-type site
same,binding signal,[3],36.3 % reduction vs wild-type site
TCAACCCCTGCCGGCCCA,binding signal,[4],35.4 % reduction vs wild-type site
same,binding signal,[5],40.3 % reduction vs wild-type site
TAATAAACCTTAAAACTA,binding signal,[2],< 10 % of wild-type site activation
